Laboratory results as given in PubChem BioAssay.
Calls of active or inactive are those of the source.

Experiments:
[1] = system: Plasmodium falciparum Sir2 (PF13_0152, Sir2A); test: pfSir2 binders on small-molecule microarrays, primary screen, biochemical, small-molecule microarray, 635 nm fluorescence (AID 1098); conditions: small-molecule microarray binding, fluorescence 635 nm; higher = more signal;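 also: score merges spot fluorescence intensity with its signal-to-noise ratio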
[2] = small-molecule microarray binders of probe aDKK1, primary screen, biochemical, biotinylated probe, 635/667 nm fluorescence (AID 1099); conditions: higher = more signal;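 also: score merges 667nm spot fluorescence with signal to noise across triplicate slides; reference of the scale not given here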
[3] = small-molecule microarray binders of probe aCHRDL2, primary screen, biochemical, biotinylated probe, 635/667 nm fluorescence (AID 1100); conditions: higher = more signal
[4] = splicing luciferase reporter signal modulators, primary screen, spliceosome inhibition project, cell-based, HEK293, splice +/- reporter (AID 1101); conditions: luminescence, 24 h, higher = more signal, called active from +8 up or from −8 down;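 also: HEK293 cells carrying a splicing-competent luciferase reporter gene; test concentration not given here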
[5] = biological target: Fibroblast growth factor 10 (Homo sapiens) (UniProt O15520); test: FGF10 binders on small-molecule microarrays, primary screen, biochemical, small-molecule microarray, 635 nm fluorescence (AID 1102); conditions: FGF10 binding, fluorescence 635 nm, higher = more signal
[6] = system: glycogen synthase kinase-3 (GSK3A per assay name; protocol says GSK3B); test: GSK3 binders on small-molecule microarrays, primary screen, biochemical, small-molecule microarray, 635 nm fluorescence, GSK3A (AID 1103); conditions: small-molecule microarray binding, fluorescence 635 nm; higher = more signal; also: the record names both GSK3A and GSK3B
[7] = biological target: Epidermal growth factor receptor (Homo sapiens) (UniProt P00533); test: EGFR binders on small-molecule microarrays, primary screen, biochemical, small-molecule microarray, 635 nm fluorescence (AID 1104); conditions: EGFR binding, higher = more signal;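 also: score merges 667 nm emission intensity with spot signal to noise over triplicate slides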
[8] = biological target: Follistatin-related protein 3 (Homo sapiens) (UniProt O95633); test: FSTL3 binders on small-molecule microarrays, primary screen, biochemical, small-molecule microarray, 635 nm fluorescence (AID 1105); conditions: FSTL3 binding, higher = more signal;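 also: score merges emission near 667 nm and signal to noise per printed spot across three slides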
[9] = biological target: Dickkopf-related protein 1 (Homo sapiens) (UniProt O94907); test: DKK1 binders on small-molecule microarrays, primary screen, biochemical, small-molecule microarray, 635 nm fluorescence scan (AID 1106); conditions: DKK1 binding, higher = more signal;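 also: score merges emission near 667 nm with signal to noise over three replicate slides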
[10] = system: Inhibin beta A chain (activin A); test: INHBA (activin A) binders on microarrays, primary screen, biochemical, small-molecule microarray, 635 nm fluorescence scan (AID 1107); conditions: small-molecule microarray binding, higher = more signal;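 also: mouse activin A protein probed at 4.33 µg/mL on printed slides; score merges bound-protein fluorescence near 667 nm with spot signal-to-noise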

Chain of Follistatin-related protein 3 (Homo sapiens) (O95633 whole entry, looked up): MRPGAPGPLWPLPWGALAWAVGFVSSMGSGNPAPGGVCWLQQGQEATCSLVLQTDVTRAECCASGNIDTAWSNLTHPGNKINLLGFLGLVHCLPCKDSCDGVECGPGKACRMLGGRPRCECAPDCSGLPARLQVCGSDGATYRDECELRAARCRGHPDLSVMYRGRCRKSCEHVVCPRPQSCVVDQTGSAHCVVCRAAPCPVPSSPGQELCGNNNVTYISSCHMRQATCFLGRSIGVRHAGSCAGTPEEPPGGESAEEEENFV
Chain of Dickkopf-related protein 1 (Homo sapiens) (O94907 whole entry, looked up): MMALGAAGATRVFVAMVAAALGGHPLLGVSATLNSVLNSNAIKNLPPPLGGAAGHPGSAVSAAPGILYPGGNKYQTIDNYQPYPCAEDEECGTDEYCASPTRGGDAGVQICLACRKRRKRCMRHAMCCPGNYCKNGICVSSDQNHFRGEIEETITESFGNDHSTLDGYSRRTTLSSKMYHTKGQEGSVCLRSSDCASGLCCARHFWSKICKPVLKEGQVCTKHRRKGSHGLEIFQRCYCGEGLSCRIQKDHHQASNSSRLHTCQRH
Chain of Fibroblast growth factor 10 (Homo sapiens) (O15520 whole entry, looked up): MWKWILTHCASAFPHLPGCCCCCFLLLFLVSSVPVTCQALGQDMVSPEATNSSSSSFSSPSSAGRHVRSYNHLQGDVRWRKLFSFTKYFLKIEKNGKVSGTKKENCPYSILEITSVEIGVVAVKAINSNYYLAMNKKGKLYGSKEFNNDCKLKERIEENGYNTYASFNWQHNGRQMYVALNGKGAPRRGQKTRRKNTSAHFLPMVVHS
Chain of Epidermal growth factor receptor (Homo sapiens) (P00533 whole entry, looked up): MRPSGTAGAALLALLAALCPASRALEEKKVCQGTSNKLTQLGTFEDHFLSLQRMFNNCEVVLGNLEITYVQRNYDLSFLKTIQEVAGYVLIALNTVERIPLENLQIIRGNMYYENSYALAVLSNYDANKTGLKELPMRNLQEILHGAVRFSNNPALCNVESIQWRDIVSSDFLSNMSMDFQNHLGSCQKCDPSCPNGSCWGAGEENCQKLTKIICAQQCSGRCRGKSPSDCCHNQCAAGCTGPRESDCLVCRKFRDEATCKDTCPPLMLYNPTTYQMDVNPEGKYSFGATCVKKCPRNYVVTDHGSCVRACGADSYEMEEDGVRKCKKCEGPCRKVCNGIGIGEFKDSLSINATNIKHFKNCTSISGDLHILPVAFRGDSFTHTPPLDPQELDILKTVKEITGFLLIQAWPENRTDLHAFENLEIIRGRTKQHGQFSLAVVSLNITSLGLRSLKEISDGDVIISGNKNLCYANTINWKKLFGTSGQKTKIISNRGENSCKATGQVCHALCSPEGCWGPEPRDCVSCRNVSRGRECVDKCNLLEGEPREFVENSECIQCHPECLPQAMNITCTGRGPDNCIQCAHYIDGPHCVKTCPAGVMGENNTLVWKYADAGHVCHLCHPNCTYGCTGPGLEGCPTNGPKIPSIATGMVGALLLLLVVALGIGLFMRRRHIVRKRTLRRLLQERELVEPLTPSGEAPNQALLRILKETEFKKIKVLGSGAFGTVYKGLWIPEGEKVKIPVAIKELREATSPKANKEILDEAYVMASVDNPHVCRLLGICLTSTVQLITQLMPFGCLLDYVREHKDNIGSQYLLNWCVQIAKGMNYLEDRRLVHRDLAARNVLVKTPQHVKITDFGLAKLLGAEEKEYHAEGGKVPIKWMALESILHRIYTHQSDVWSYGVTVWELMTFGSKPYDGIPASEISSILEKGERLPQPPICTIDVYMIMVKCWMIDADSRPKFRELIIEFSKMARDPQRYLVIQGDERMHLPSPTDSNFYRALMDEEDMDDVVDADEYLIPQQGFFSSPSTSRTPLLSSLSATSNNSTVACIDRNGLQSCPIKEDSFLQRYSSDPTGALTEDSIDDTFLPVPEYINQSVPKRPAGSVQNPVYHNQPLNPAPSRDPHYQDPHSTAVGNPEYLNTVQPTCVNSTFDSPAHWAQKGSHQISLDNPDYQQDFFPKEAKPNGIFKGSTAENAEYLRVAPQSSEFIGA

| SMILES | composite z-score [1] | composite z-score [2] | composite z-score [3] | z-score [4] | composite z-score [5] | composite z-score [6] | composite z-score [7] | composite z-score [8] | composite z-score [9] | composite z-score [10] |
| --- | --- | --- | --- | --- | --- | --- | --- | --- | --- | --- |
| CCOC(=O)C[C@H]1[C@H](OC(=O)Cc2ccc3c(c2)OCO3)[C@@H](NC(=O)c2ccccc2)c2cc(OCCCO)ccc2N1C(=O)c1ccc2ccccc2n1 | 0.347 | -0.0053 | -0.329 | -2.44 (inactive) | 0.274 | 0.329 | 0.548 | 0.0676 | 0.328 | 0.318 |
| CCOC(=O)C[C@H]1[C@H](OC(=O)c2ccc(C(=O)c3ccccc3)cc2)[C@@H](NC(=O)C2CCCCC2)c2cc(OCCCO)ccc2N1C(=O)Cc1ccc(OC)cc1 | 0.331 | 0.765 | 0.7 | 0.0309 (inactive) | 0.547 | 0.328 | 0.285 | 0.459 | 0.0351 | 0.666 |
| C=CCNC(=O)[C@H]1[C@@H]2C(=O)O[C@@H](c3ccccc3)[C@@H](c3ccccc3)N2[C@@H](c2ccc(O)cc2)[C@]12C(=O)N(C(=O)OCCOC)c1ccc(C#CC3(O)CCCCCC3)cc12 | 1.35 | 0.263 | 0.468 | 0.0928 (inactive) | 0.385 | 0.716 | 0.228 | 0.33 | 0.138 | 1.09 |
| CC(C)[Si](C#C[Si](C(C)C)(C(C)C)C(C)C)(O[C@H](C)c1cn(Cc2cccc(Cl)c2)nn1)C(C)C | 0.259 | -0.493 | -0.578 | -0.589 (inactive) | 0.539 | 1.14 | 0.863 | 0.433 | 0.459 | -0.33 |
| CC(C)c1ccc(NN2C(C(O)c3ccccn3)C=CC3C(=O)N(c4ccccc4)C(=O)C32)cc1 (stereo not given) | 1.52 | 0.753 | 0.105 | -0.684 (inactive) | 1.53 | 1.31 | 0.69 | 1.33 | 0.454 | -0.75 |
| CCOC(=O)C[C@H]1[C@H](OC(=O)c2cc3ccccc3oc2=O)[C@@H](NC(=O)c2ccc3ccccc3n2)c2cc(OCCCO)ccc2N1C(=O)c1ccc2ccccc2n1 | 0.522 | 0.273 | -0.033 | 0.613 (inactive) | 1.13 | 0.743 | 0.503 | 1.3 | 1.01 | 0.626 |
| CN1C(=O)C2C=CC(C(O)c3ccc(F)cc3)N(N3CCCCC3)C2C1=O (stereo not given) | 1.56 | 1.3 | 1.33 | 0.981 (inactive) | 0.252 | 0.432 | -0.406 | -0.0733 | -1.3 | 1.23 |
| O=C1C2C=CC(C(O)c3ccc(Br)cc3)N(Nc3ccccc3)C2C(=O)N1c1ccccc1 (stereo not given) | 0.489 | -0.0556 | 0.504 | 1.34 (inactive) | 0.295 | 0.435 | 0.181 | 0.429 | -0.25 | 1.23 |
| O=C1NC(=O)C2C1C=CC(C(O)c1ccc(-c3ccccc3)s1)N2Nc1ccccn1 (stereo not given) | 0.115 | 1.09 | 1.25 | 1.56 (inactive) | 0.475 | -0.316 | 0.559 | 0.561 | 0.664 | 1.18 |
| CCC[C@@H]1C[C@@]1(CCC)[C@@H](NC(=O)c1cccs1)c1ccc(Cl)cc1 | -0.67 | 0.119 | 1.09 | -1.15 (inactive) | -0.341 | -0.919 | -2.21 | -2.17 | -1.76 | 0.948 |
| C=CCC(OC(C)=O)[C@@H]1[C@@H](N(Cc2cc3ccccc3o2)C(=O)Cc2ccc(OC)cc2)c2cc(OCCCO)ccc2N1C(=O)c1ccc(-c2ccccc2)cc1 (stereo not given in full) | -0.297 | 0.068 | 0.63 | -0.354 (inactive) | -0.185 | -0.158 | -0.426 | -0.272 | -0.45 | 1.34 |
| Cc1ccc(N2C(=O)c3ccccc3[C@](C)(C(=O)NC(C)C)[C@@H]2c2ccc(CO)cc2)nc1 | 0.118 | -0.0537 | 1.04 | 0.415 (inactive) | -1.22 | -0.738 | -1.21 | -2.01 | -1.63 | -2.54 |
| C=CCC(OC(C)=O)[C@@H]1[C@@H](N(Cc2cccc3ccccc23)C(=O)Cc2ccc(F)cc2)c2cc(OCCCO)ccc2N1C(=O)Cc1ccc(OC)cc1 (stereo not given in full) | -0.44 | -0.0312 | 0.0398 | -1.07 (inactive) | 0.398 | -0.0555 | -0.0723 | 0.665 | 0.104 | 1.25 |
| COc1ccc([Si](C)(C)[C@@H]2[C@@H](CCO)O[C@]3(C(=O)N(Cc4ccccc4)c4ccc(N5C(=O)COc6ccccc65)cc43)[C@H]2C)cc1 | 0.845 | -0.0934 | 0.0637 | -1.21 (inactive) | 0.0677 | 0.0368 | -0.0505 | 0.0717 | 0.163 | 0.254 |
| COc1ccccc1CN1C(=O)c2ccccc2[C@@]2(Cc3ccccc3N(C3CC3)C2=O)[C@@H]1c1ccc(CO)cc1 | 0.76 | -0.0899 | 0.322 | 0.312 (inactive) | -0.671 | -0.928 | -0.724 | -0.279 | -0.535 | 0.52 |
| COCCOC(=O)N1C(=O)[C@@]2(c3cc(C#Cc4ccc(OC)cc4)ccc31)[C@H](c1ccc(OCCO)cc1)N1[C@H](c3ccccc3)[C@H](c3ccccc3)OC(=O)[C@H]1[C@@H]2C(N)=O | 1.27 | 0.654 | 0.608 | -0.372 (inactive) | 1.25 | 1.32 | 0.711 | 1.43 | 0.853 | 0.48 |

| SMILES | composite z-score [1] | composite z-score [2] | composite z-score [3] | z-score [4] | composite z-score [5] | composite z-score [6] | composite z-score [7] | composite z-score [8] | composite z-score [9] | composite z-score [10] |
| --- | --- | --- | --- | --- | --- | --- | --- | --- | --- | --- |
| NC(=O)NCC#Cc1ccc2c(c1)[C@]1(C(=O)N2)[C@H](c2ccc(O)cc2)N2[C@H](c3ccccc3)[C@H](c3ccccc3)OC(=O)[C@H]2[C@@H]1C(=O)NC[C@H](O)c1ccccc1 | -0.227 | 0.004 | 0.725 | -0.647 (inactive) | -1.39 | -0.964 | -1.2 | -2.26 | -1.53 | -1.82 |
| O=C(N1CCOCC1)[C@@]1(CCS(=O)(=O)c2ccccc2)COC(c2ccc(OCCCO)cc2)=N1 | 0.495 | 0.0641 | 0.691 | 0.122 (inactive) | 0.94 | 0.443 | -0.935 | -0.827 | -0.899 | -0.704 |
| C[N+](C)(C)CCCCCCNC(=O)[C@H]1C[C@H]2C(=O)N3CCC[C@H]3C(=O)N2[C@H]1c1cccc(OCCO)c1 | 1.66 | 0.273 | -0.155 | 0.592 (inactive) | 0.755 | 1.23 | 0.907 | 1.3 | 0.705 | 0.959 |
| [N-]=[N+]=Nc1ccccc1C[C@]1(C(=O)NCCN2CCOCC2)N=C(c2ccc(OCCCO)cc2)O[C@H]1c1ccccc1N=[N+]=[N-] | 1.15 | 0.63 | 1.07 | -1.41 (inactive) | 1.47 | 1.29 | 0.472 | 1.2 | 0.418 | 1.18 |
| COC(=O)[C@]1(Cc2ccccc2N=[N+]=[N-])N=C(c2ccc(OCCCO)cc2)O[C@@H]1c1ccccc1 | 1.12 | 0.974 | 1.12 | 9.3 (active) | -0.261 | 0.196 | -0.355 | -0.105 | -0.932 | 0.897 |
| COC(=O)[C@@]1(Cc2ccc(OC)cc2)[C@H]2c3cc(C(=O)N(C)C)n(CCF)c3C[C@H]2CN1C(=O)c1ccccc1 | 1.17 | 1.23 | 0.923 | -0.674 (inactive) | 0.601 | 1.14 | 0.185 | 1.03 | -0.123 | 0.854 |
| COCCCNC(=O)[C@]1(Cc2ccccc2CN=[N+]=[N-])N=C(c2ccc(OCCCO)cc2)O[C@@H]1c1ccccc1CN=[N+]=[N-] | 1.59 | 1.35 | 1.25 | 0.438 (inactive) | 0.944 | 1.19 | 0.119 | 0.07 | -0.214 | 0.413 |
| C=CC[C@]1(C(=O)NCC(O)CO)N=C(c2ccc(OCCCO)cc2)O[C@H]1c1ccccc1N=[N+]=[N-] (stereo not given in full) | 0.939 | 0.731 | 1.28 | -0.789 (inactive) | 0.258 | -0.216 | -0.0496 | -0.291 | -0.379 | 1.42 |
| COc1ccc(C#Cc2ccc3c(c2)[C@]2(C(=O)N3)[C@H](C(N)=O)[C@H]3C(=O)O[C@H](c4ccccc4)[C@H](c4ccccc4)N3[C@@H]2c2ccc(O)cc2)cc1 | 0.818 | 0.153 | 0.411 | 10.5 (active) | 0.904 | 0.491 | 0.248 | 0.313 | 0.0346 | -0.116 |
| COC(=O)[C@@]1(Cc2ccccc2)[C@H]2c3cc(C(=O)N4CCCC4)n(CCO)c3C[C@H]2CN1C(=O)c1ccccc1 | 0.346 | 2.22 | 1.5 | -1.88 (inactive) | 0.615 | 0.343 | 0.414 | 1.14 | 0.337 | 0.305 |
| O=C1N(CCS(=O)(=O)c2ccccc2)Cc2ccccc2C[C@@]12COC(c1ccc(OCCCO)cc1)=N2 | 1.69 | 1.15 | 1.26 | 0.67 (inactive) | 1.07 | 1.29 | 0.847 | 1.3 | 0.628 | 1.32 |
| O=C(CS)NCCCCCNC(=O)[C@@H]1C[C@@H]2C(=O)N3CCC[C@H]3C(=O)N2[C@@H]1c1ccc(O)cc1 | 0.847 | 0.233 | 0.61 | 0.466 (inactive) | 0.598 | 1.14 | 0.128 | 0.0144 | 0.219 | 0.0603 |
| NC(=O)[C@@H]1[C@H]2C(=O)O[C@H](c3ccccc3)[C@H](c3ccccc3)N2[C@H](c2ccccc2OCCO)[C@@]12C(=O)Nc1ccc(C#CCCO)cc12 | 1.03 | -0.302 | 0.54 | 0.305 (inactive) | -0.293 | -0.802 | -0.461 | 0.118 | -0.647 | 0.233 |
| COCCCNC(=O)[C@@H]1c2ccccc2C(=O)N(c2ccc(C)cn2)[C@H]1c1ccc(CO)cc1 | 1.21 | -0.281 | 1.01 | -0.517 (inactive) | -1.87 | -1.19 | -2.24 | -1.84 | -1.42 | -1.84 |
| CCCC=C(CCC)[C@@H](NS(=O)(=O)c1ccccc1)c1ccc(C(F)(F)F)cc1 | 0.98 | 0.965 | 0.224 | -3.31 (inactive) | 0.867 | 1.32 | 0.216 | 0.89 | -0.0595 | -0.0447 |
| C=CCC(OC(C)=O)[C@@H]1[C@@H](N(Cc2ccc(-c3cccc(C(F)(F)F)c3)o2)C(=O)c2cccc3ccccc23)c2cc(OCCCO)ccc2N1C(=O)c1ccc(-c2ccccc2)cc1 (stereo not given in full) | 0.295 | 0.0007 | -0.0042 | -0.791 (inactive) | 0.192 | -0.579 | 0.181 | 0.248 | 0.518 | 1.09 |
